Experimental data: PubChem BioAssay AID1159580 (chemical genetic matrix, 2015)
In all, about 5,500 compounds went through this assay and about 2,000 (36%) were called active. Roughly 18% stayed inconclusive and do not appear here. Rule as the data show it: active = normalized growth mostly below about 0.91 (no sharp cut-off); inconclusive = no clear call, values can overlap the other calls; inactive = mostly above about 0.92. This is one part of the list.

Assay: chemical genetic growth profiling, strain panel (AID 1159580);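 also: tested at 20 µM; growth read once vehicle control cultures reached saturation at 30 °C; 1 = growth at the plate median or of vehicle wells; lower values mean less growth of the strain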
Conditions: growth OD
[1] = S. cerevisiae deletion strains, locus YAL013W, strain DEP1, stronger effect = lower value
[2] = S. cerevisiae deletion strains, locus YBR229C, strain ROT2, stronger effect = lower value
[3] = S. cerevisiae deletion strains, locus YDL101C, strain DUN1, stronger effect = lower value
[4] = S. cerevisiae deletion strains, locus YDL134C, strain PPH21, stronger effect = lower value
[5] = S. cerevisiae deletion strains, locus YDR150W, strain NUM1, stronger effect = lower value
[6] = S. cerevisiae deletion strains, locus YEL061C, strain CIN8, stronger effect = lower value
[7] = S. cerevisiae deletion strains, locus YGR078C, strain PAC10, stronger effect = lower value
[8] = S. cerevisiae deletion strains, locus YHR030C, strain SLT2, stronger effect = lower value
[9] = S. cerevisiae deletion strains, locus YHR087W, strain rtc3, stronger effect = lower value
[10] = S. cerevisiae deletion strains, locus YJR043C, strain POL32, stronger effect = lower value
[11] = S. cerevisiae deletion strains, locus YJR075W, strain HOC1, stronger effect = lower value
[12] = S. cerevisiae deletion strains, locus YKL190W, strain CNB1, stronger effect = lower value
[13] = S. cerevisiae deletion strains, locus YLR039C, strain RIC1, stronger effect = lower value
[14] = S. cerevisiae deletion strains, locus YLR058C, strain SHM2 (second series), stronger effect = lower value
[15] = S. cerevisiae deletion strains, locus YLR085C, strain ARP6, stronger effect = lower value
[16] = S. cerevisiae deletion strains, locus YLR262C, strain YPT6, stronger effect = lower value
[17] = S. cerevisiae deletion strains, locus YML094W, strain GIM5, stronger effect = lower value
[18] = S. cerevisiae deletion strains, locus YMR219W, strain ESC1, stronger effect = lower value
[19] = S. cerevisiae deletion strains, locus YMR263W, strain SAP30, stronger effect = lower value
[20] = S. cerevisiae deletion strains, locus YMR307W, strain GAS1, stronger effect = lower value
[21] = S. cerevisiae deletion strains, locus YNL153C, strain GIM3, stronger effect = lower value
[22] = S. cerevisiae deletion strains, locus YNL298W, strain CLA4 (second series), stronger effect = lower value
[23] = S. cerevisiae deletion strains, locus YNL322C, strain KRE1, stronger effect = lower value
[24] = S. cerevisiae deletion strains, locus YNR030W, strain Alg12, stronger effect = lower value
[25] = S. cerevisiae deletion strains, locus YPL055C, strain LGE1, stronger effect = lower value
[26] = S. cerevisiae deletion strains, locus YPL241C, strain CIN2, stronger effect = lower value
[27] = S. cerevisiae deletion strains, locus YPR135W, strain CTF4, stronger effect = lower value

Measured: normalized growth

COC(=O)c1c(OC)ccc(N=CNO)c1OC
inactive: [1] 1 | [2] 0.982 | [3] 0.993 | [4] 1.01 | [5] 0.962 | [6] 1.01 | [7] 1 | [8] 1.05 | [9] 0.986 | S. cerevisiae deletion strains, locus YJL187C, strain SWE1, stronger effect = lower value 0.985 | [10] 1 | [11] 0.976 | [12] 1.01 | [13] 1.02 | [14] 1 | [15] 0.999 | [16] 0.997 | [17] 0.993 | [18] 0.999 | [19] 0.926 | [20] 0.94 | [21] 0.989 | [22] 1.03 | [23] 1 | [24] 0.996 | [25] 0.888 | [26] 1.01 | [27] 1.07 | S. cerevisiae strains, strain wild type, stronger effect = lower value 1.03

Cc1cc(N=CNO)c2ccccc2n1
inactive: [1] 1 | [2] 0.994 | S. cerevisiae deletion strains, locus YCL061C, strain MRC1, stronger effect = lower value 0.976 | [3] 0.966 | [4] 0.997 | [5] 0.938 | [6] 0.999 | [7] 0.981 | S. cerevisiae deletion strains, locus YGR229C, strain SMI1, stronger effect = lower value 1.01 | [8] 0.869 | [9] 1.04 | [10] 0.959 | [11] 1 | [12] 0.997 | [13] 0.959 | [14] 0.989 | [15] 0.932 | [16] 0.988 | [17] 1.01 | [18] 1 | [19] 0.994 | [20] 1.19 | S. cerevisiae deletion strains, locus YNL128W, strain TEP1, stronger effect = lower value 0.966 | [21] 0.987 | [22] 0.919 | [23] 0.962 | [24] 0.982 | [25] 1.04 | [26] 0.966 | [27] 0.955
